# Test results: PubChem BioAssay (Tox21)
# Values joined by “and” are separate entries in the source; they are usually repeats but may differ in a detail not shown here. Equal values may be shown once. Inconclusive results are not listed. Entries that show only a call come without a potency. Values without a mark were called inactive. Active and inactive are the calls of the source. Calls follow the shape of the dose curve; as a rule, active = well fitted curve in the direction sought with a large enough effect in the repeat runs; inconclusive = weak or mixed curves; inactive = no such curve, though single readings can be large; an effect the other way counts as inactive or inconclusive.
# How the values were obtained:
# [1] = qHTS assay to identify small molecule agonists of the RXR signaling pathway - cell viability counter screen (AID 1159529); also: nearly all actives have a fitted effect of over 50% in size; also: potency is read from the fitted curve at half-maximal effect; as to activity change, negative = cytotoxicity: series mostly up to about 77 µM
# In short: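 Luminescence from CellTiter-Glo (30 min, RT) measured viability in the same wells as the beta-lactamase reporter readout. Cells: GeneBLAzer RXR-alpha HEK 293T, 2% charcoal-stripped FBS. Compound exposure 16 hr, 37 C.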
# [2] = qHTS assay to identify small molecule antagonists of the retinoid acid receptor (RAR) signaling pathway - cell viability counter screen (AID 1159551); also: nearly all actives have a fitted effect of over 35% in size; also: potency is read from the fitted curve at half-maximal effect
# In short: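 ATP-based viability, C3RL4 cells, 6 h at 37 C with 1 uM final retinol co-added after compound; luminescence read 30 min post CellTiter-Glo, RT.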
# [3] = qHTS assay to identify small molecule antagonists of the retinoic acid receptor (RAR) signaling pathway (AID 1159552; also: nearly all actives have a fitted effect of over 50% in size; also: potency is read from the fitted curve at half-maximal effect)
# In short: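 Luminescence from a RARE luciferase reporter in C3RL4 cells served as read-out. Cells received compounds together with 1 uM final retinol and incubated 6 hr at 37 C before detection reagent was added for 30 min at room temperature.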
# [4] = qHTS assay to identify small molecule agonists of the retinoic acid receptor (RAR) signaling pathway (AID 1159553)
# In short: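 Quantitative high-throughput format: the Tox21 10K library was tested on C3RL4 RARE-luciferase cells for 6 hr at 37 C and 5% CO2, with luminescence measured after a 30 min room-temperature reagent step.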
smiles,measurement,setting,value
CC[C@H](C)[C@H]1O[C@]2(C=C[C@@H]1C)C[C@@H]1C[C@@H](C/C=C(\C)[C@@H](O[C@H]3C[C@H](OC)[C@@H](O[C@H]4C[C@H](OC)[C@@H](NC)[C@H](C)O4)[C@H](C)O3)[C@@H](C)/C=C/C=C3\CO[C@@H]4[C@H](O)C(C)=C[C@@H](C(=O)O1)[C@]34O)O2,Potency,[1],4.36 µM (active)
same,Potency,[2],13.7 µM (active)
CCN(CC)C(=S)S,Potency,[1],19.4 µM (active)
CCN(CC)CCN1C(=O)CN=C(c2ccccc2F)c2cc(Cl)ccc21,Potency,[1],inactive
same,Potency,[2],inactive
Clc1ccc(C(Cl)(Cl)Cl)cc1Cl,Potency,[1],inactive
same,Potency,[2],inactive
O.O.O.O.O.O.O=S(=O)([O-])[O-].[Ni+2],Potency,[1],inactive
same,Potency,[2],inactive
COC(=O)C(C)N(C(=O)c1ccco1)c1c(C)cccc1C (stereo not drawn),Potency,[1],inactive
same,Potency,[2],inactive
CC(=O)[O-].CC(=O)[O-].[Co+2],Potency,[1],inactive
same,Potency,[2],inactive
CO/N=C(/C1=NOCCO1)c1ccccc1Oc1ncnc(Oc2ccccc2Cl)c1F,Potency,[1],inactive
same,Potency,[2],inactive
CSC1=N[C@@](C)(c2ccccc2)C(=O)N1Nc1ccccc1,Potency,[1],inactive
same,Potency,[2],inactive
CC(C)=CC1C(C(=O)OC(C#N)c2cccc(Oc3ccccc3)c2)C1(C)C (stereo not drawn),Potency,[1],inactive
same,Potency,[2],inactive
Clc1ccc(C(c2ccc(Cl)cc2)C(Cl)Cl)cc1,Potency,[1],39.5 µM (active) and 38.9 µM (active)
same,Potency,[2],inactive
CC(=O)[O-].CC(=O)[O-].CC(=O)[O-].[Cr+3],Potency,[1],inactive
same,Potency,[2],inactive
CNN,Potency,[1],inactive
same,Potency,[2],inactive
CC(=O)C(Cl)C(=O)N(C)C (stereo not drawn),Potency,[1],inactive
same,Potency,[2],inactive
Cc1ccc(C)c2ccccc12,Potency,[1],inactive
same,Potency,[2],inactive
CC(=O)O.CC(=O)O.CC(=O)O.CC(=O)O.CC(=O)O.CC(=O)O.CC(=O)O.O.O.[Cr].[Cr].[Cr],Potency,[1],inactive
same,Potency,[2],inactive
CC(Cc1ccc(OCC(=O)O)cc1)NCC(O)c1csc(C(F)(F)F)n1 (stereo not drawn),Potency,[1],inactive
same,Potency,[2],inactive
CCC[CH2][Sn]([CH2]CCC)([CH2]CCC)[O][Sn]([CH2]CCC)([CH2]CCC)[CH2]CCC,Potency,[1],0.479 µM (active)
same,Potency,[2],1.5 µM (active)
CCCCc1ccccc1,Potency,[1],inactive
same,Potency,[2],inactive
C=CCBr,Potency,[1],inactive
same,Potency,[2],inactive
CC[C@]1(O)CC[C@H]2[C@@H]3CCC4=CCCC[C@@H]4[C@H]3CC[C@@]21C,Potency,[1],inactive
same,Potency,[2],inactive
CCCCn1cc[n+](C)c1 (tested in a mixture with another compound),Potency,[1],inactive
same,Potency,[2],inactive
O=c1c2ccccc2c(=O)c2c1cc(Cl)c1[nH]c3c([nH]c12)c(Cl)cc1c(=O)c2ccccc2c(=O)c13,Potency,[1],inactive
same,Potency,[2],inactive
[C-]1=CC=CC1.[Cl][Zr+2][Cl].c1cc[cH-]c1,Potency,[1],inactive
same,Potency,[2],inactive
O.O.O.O.O.O.O.O=S(=O)([O-])[O-].[Co+2],Potency,[1],inactive
same,Potency,[2],inactive
C=Cc1cccc(CCl)c1,Potency,[1],inactive
same,Potency,[2],inactive
CC(C)C(Br)C(=O)NC(N)=O (stereo not drawn),Potency,[1],inactive
N#Cc1c[nH]cc1-c1cccc2c1OC(F)(F)O2,Potency,[1],inactive
same,Potency,[2],inactive
CN1CCc2cc3c(cc2C1O)OCO3 (stereo not drawn),Potency,[1],inactive
same,Potency,[2],inactive
c1cc[n+]2c(c1)-c1cccc[n+]1CC2,Potency,[1],inactive
same,Potency,[2],inactive
CC(=O)[O][Sn]([c]1ccccc1)([c]1ccccc1)[c]1ccccc1,Potency,[1],0.138 µM (active)
same,Potency,[2],7.7 µM (active)
CCCC[N+]1(C)CCCC1 (tested in a mixture with another compound),Potency,[1],inactive
same,Potency,[2],inactive
Cc1cnc2c(C(=O)O)c(Cl)ccc2c1,Potency,[1],inactive
same,Potency,[2],inactive
CCC(C)Br (stereo not drawn),Potency,[1],inactive
same,Potency,[2],inactive
CSC(C)(C)/C=N/O,Potency,[1],inactive
same,Potency,[2],inactive
ClC1=C(Cl)[C@]2(Cl)[C@H]3[C@H]([C@@H]4C=C[C@H]3C4)[C@@]1(Cl)C2(Cl)Cl,Potency,[1],49 µM (active)
same,Potency,[2],inactive
O=S1(=O)OCC2C(CO1)C1(Cl)C(Cl)=C(Cl)C2(Cl)C1(Cl)Cl (stereo not drawn),Potency,[1],43.6 µM (active)
O=C(O)[C@H](O)[C@@H](O)C(=O)O,Potency,[1],inactive
same,Potency,[2],inactive
OCC(Br)CBr (stereo not drawn),Potency,[1],inactive
same,Potency,[2],inactive
CC(C)C(Nc1ccc(C(F)(F)F)cc1Cl)C(=O)OC(C#N)c1cccc(Oc2ccccc2)c1 (stereo not drawn),Potency,[1],inactive
same,Potency,[2],inactive
same,Potency,[3],inactive
ClCBr,Potency,[1],inactive
same,Potency,[2],inactive
same,Potency,[3],inactive
same,Potency,[4],inactive
CC#C[C@]1(O)CC[C@H]2[C@@H]3C[C@H](C)C4=CC(=O)CC[C@]4(C)[C@H]3CC[C@@]21C,Potency,[1],inactive
same,Potency,[2],inactive
same,Potency,[3],13.3 µM (active)
same,Potency,[4],inactive
O=C1C2(Cl)C3(Cl)C4(Cl)C(Cl)(Cl)C5(Cl)C3(Cl)C1(Cl)C5(Cl)C24Cl (stereo not drawn),Potency,[1],24.1 µM (active) and 41.8 µM (active)
same,Potency,[2],47.8 µM (active)
same,Potency,[3],21.3 µM (active) and 29.3 µM (active)
CC(Cc1ccc2c(c1)OCO2)NO (stereo not drawn),Potency,[1],inactive
same,Potency,[2],inactive
same,Potency,[3],inactive
same,Potency,[4],inactive
Cc1cccc(Cc2cnc[nH]2)c1C,Potency,[1],inactive
same,Potency,[2],inactive
same,Potency,[3],inactive
same,Potency,[4],inactive
CCC1(CC)C(=O)N=C(O)NC1=O,Potency,[1],inactive
same,Potency,[2],inactive
same,Potency,[3],inactive
same,Potency,[4],inactive
Clc1c(Cl)c(Cl)c(Cl)c(Cl)c1Cl,"activity change, negative = cytotoxicity",[1],0.339% [at 6.97 µM]
same,"activity change, negative = cytotoxicity",[2],0.805% [at 8.39 µM]
same,"activity, negative = inhibition",[3],2.67% [at 8.39 µM]
same,activation,[4],-1.82% [at 8.36 µM]
BrCC(Br)(Br)Br,Potency,[1],inactive
same,Potency,[2],inactive
same,Potency,[3],inactive
C[C@H]1[C@H](c2ccc(Cl)cc2)SC(=O)N1C(=O)NC1CCCCC1,Potency,[1],inactive
same,Potency,[2],inactive
same,Potency,[3],inactive
same,Potency,[4],inactive
O=[N+]([O-])C(Br)Br,Potency,[1],inactive
same,Potency,[2],inactive
same,Potency,[3],inactive
same,Potency,[4],inactive
C=C(C)C(=O)[O][Sn]([CH2]CCC)([CH2]CCC)[CH2]CCC,Potency,[1],1.1 µM (active)
same,Potency,[2],7.7 µM (active)
same,Potency,[3],2.73 µM (active)
C=CC(=C)C,Potency,[1],inactive
same,Potency,[2],inactive
same,Potency,[3],inactive
same,Potency,[4],inactive
